# Activity calls are given as the source filed them.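 How the source made its calls, unless noted: active means inhibition above 20% together with a positive visual image hit; inconclusive means visual image hit but inhibition not above 20%; inactive means no visual image hit.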
# Key:
# [1] = inhibitors of TNFa-induced NFkB p65 translocation, primary screen, imaging, HUVEC, MLSMR starter and 10KST1 sets (AID 438); settings: HUVEC TNFa-induced p65 nuclear translocation; cell count: measured here: nuclei count (cytotoxicity indicator), at 2.08 µM; inhibition: at 2 µM, stronger effect = higher value, 0% TNFa-plus-vehicle, 100% no-TNFa wells;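 further: compound added about 3h40 before a 20 min TNFalpha stimulation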;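 on inhibition: signal is the nuclear over cytoplasmic p65 intensity ratio per well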
# [2] = reduction of polyQ htt aggregates in cells – imaging, exon1htt(103Q)mCFP cells, high-content imaging, primary screen (AID 483;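 active means visual image review flags a hit and inhibition of aggregation exceeds 20%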;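 further: compound exposure lasted 3 days before fixation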;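 on nuclei count: percent of the per-plate median nuclei count of sample wells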); settings: exon1htt(103Q)mCFP cell line, aggregate imaging, at 2 µM; inhibition of aggregation: stronger effect = higher value; nuclei count: measured here: cell count, toxicity
# [3] = endothelial E-selectin expression blockers – imaging, HUVEC, immunofluorescence, MLSMR starter and 10KST1 sets, primary screen (AID 487;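 active means visually confirmed hit in the image check and inhibition above 20%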;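 on inhibition: signal is fraction of cell area covered by stained E-selectin grains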;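 on nuclei count: 100% = median nuclei count of all wells on the same plate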); settings: HUVEC TNFalpha-induced E-selectin immunofluorescence imaging, at 2 µM; inhibition: stronger effect = higher value; nuclei count: measured here: cell number, toxicity
# [4] = target: Voltage-gated potassium channel subunit beta-2 (Rattus norvegicus) (UniProt P62483); test: inhibitors of rat Kvbeta2 reductase activity – biochemical, NADPH fluorescence, primary screen (AID 622;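 active means fluorescence slope higher than the sample average by over 3 SD, cut at about -0.22 in these data, passing the limit was not always enough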;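 further: slope of raw intensity against log time taken from 70 to 1610 s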); settings: recombinant KvBeta, 4-cyanobenzaldehyde reduction, at 10 µM, stronger effect = higher value
# [5] = target: Voltage-gated potassium channel subunit beta-2 (Rattus norvegicus) (UniProt P62483); test: enhancers of rat Kvbeta2 NADPH turnover – biochemical, NADPH fluorescence, primary screen (AID 623;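 active means NADPH fluorescence slope more negative than the mean of all samples by about 3 SD, 99.7% confidence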;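 further: fluorescence intensity change per second fitted from 20 to 320 s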); settings: Recombinant KvBeta, NADPH fluorescence decrease slope, 10 min; at 10 µM; stronger effect = lower value
# [6] = target: Alpha-2C adrenergic receptor (Homo sapiens) (UniProt P18825); test: compounds altering alpha2C-coupled GIRK flux – cell-based, HEK293 alpha2C/GIRK1/2, thallium flux, primary screen (AID 624;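 active means fluorescence slope after compound addition differing from the mean of all screened samples at 99.7% confidence, in either direction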;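 further: slope of fluorescence ratio to pre-addition baseline per second over 15 to 24 s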); settings: thallium flux BTC fluorescence, at 10 µM, actives lie on both sides
# [7] = blockers of RIG-like receptor reporter activation – cell-based, Sendai virus stimulus, luciferase, 10K MLSCN set, TLR/RLR signaling modifier project, primary screen (AID 602276;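 active means inhibition at or above 50% at 10 µM; inactive means inhibition below 50%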;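 further: firefly luciferase from ISG56 promoter only with Renilla not read in this screen; 0% = Sendai virus plus DMSO and 100% = medium plus DMSO without virus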); settings: HEK293 RL24 IRF3 luciferase reporter, at 10 µM, stronger effect = higher value
# [8] = TLR3 IRF3 reporter activation blockers – cell-based, poly I:C stimulus, luciferase, 10K MLSCN set, primary screen (AID 602277;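 active means inhibition of the reporter signal at or above 50%; inactive means inhibition below 50%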); settings: HEK293-TLR3 RL24 IRF3 luciferase reporter, at 10 µM, stronger effect = higher value
# Chain of Voltage-gated potassium channel subunit beta-2 (Rattus norvegicus) (P62483 whole entry, looked up): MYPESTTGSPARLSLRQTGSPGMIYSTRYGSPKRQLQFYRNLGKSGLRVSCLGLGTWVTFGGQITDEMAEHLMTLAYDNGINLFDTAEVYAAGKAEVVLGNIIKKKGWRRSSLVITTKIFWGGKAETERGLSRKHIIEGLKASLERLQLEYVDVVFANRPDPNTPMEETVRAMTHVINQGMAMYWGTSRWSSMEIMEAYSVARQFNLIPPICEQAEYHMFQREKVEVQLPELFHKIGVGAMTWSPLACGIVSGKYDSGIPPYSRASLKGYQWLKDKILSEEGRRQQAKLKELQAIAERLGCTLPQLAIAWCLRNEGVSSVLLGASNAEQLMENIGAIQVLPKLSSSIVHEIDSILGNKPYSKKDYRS
# Chain of Alpha-2C adrenergic receptor (Homo sapiens) (P18825 whole entry, looked up): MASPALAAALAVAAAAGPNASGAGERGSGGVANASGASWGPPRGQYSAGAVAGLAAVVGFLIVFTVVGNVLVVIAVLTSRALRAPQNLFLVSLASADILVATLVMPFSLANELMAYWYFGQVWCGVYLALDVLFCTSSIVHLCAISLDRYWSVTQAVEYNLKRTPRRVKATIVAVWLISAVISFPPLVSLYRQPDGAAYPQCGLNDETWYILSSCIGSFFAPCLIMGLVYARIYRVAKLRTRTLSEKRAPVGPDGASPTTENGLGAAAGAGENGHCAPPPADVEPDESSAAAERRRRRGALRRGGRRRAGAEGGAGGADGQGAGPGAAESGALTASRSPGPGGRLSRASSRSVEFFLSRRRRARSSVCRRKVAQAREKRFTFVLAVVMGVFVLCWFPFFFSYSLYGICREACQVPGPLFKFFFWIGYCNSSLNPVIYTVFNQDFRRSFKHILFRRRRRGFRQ
SMILES,cell count [1],inhibition [1],inhibition of aggregation [2],nuclei count [2],inhibition [3],nuclei count [3],fluorescence slope [4],NADPH fluorescence slope [5],slope [6],inhibition [7],inhibition [8]
Cc1ccccc1-n1nnnc1SCC(=O)Nc1ccc(S(=O)(=O)N2CCCC2)cc1,675,-5.5% (inactive),11% (inactive),96.4%,-1% (inactive),110%,-0.534 (inactive),1.4e-05 (inactive),0.00566 (inactive),23.8% (inactive),24.1% (inactive)
CCN1CCN(c2ncnc3c2oc2nc(C)c4c(c23)CC(C)(C)OC4)CC1,476,-2.9% (inactive),0.7% (inactive),102%,-35.5% (inactive),116%,-0.472 (inactive),-2.5e-05 (inactive),0.00388 (inactive),-6.53% (inactive),30.5% (inactive)
C/C=C/c1ccc(OCCn2cncn2)c(OC)c1,746,-6.6% (inactive),-27.6% (inactive),132%,-73.8% (inactive),120%,-0.519 (inactive),3.6e-05 (inactive),0.00659 (inactive),-19.9% (inactive),2% (inactive)
CCCC(=O)Nc1nc2ccc(S(N)(=O)=O)cc2s1,718,-1.8% (inactive),-16.5% (inactive),102%,-9.7% (inactive),100%,-0.406 (inactive),5.8e-05 (inactive),0.00596 (inactive),-18.7% (inactive),-57.7% (inactive)
CCCc1cc(=O)[nH]c(Nc2ccc(OC)c(Cl)c2)n1,238,-0.8% (inactive),17.6% (inactive),88.1%,25.7% (inactive),70.9%,-0.478 (inactive),-8.5e-06 (inactive),0.00603 (inactive),-1.81% (inactive),46.2% (inactive)
Cc1cc(C)nc(N(C#N)CC(=O)N2CCC(C(N)=O)CC2)n1,553,-16.4% (inactive),12.3% (inactive),98.2%,21.6% (inactive),98.4%,-0.489 (inactive),1.8e-05 (inactive),0.00455 (inactive),14.2% (inactive),13.3% (inactive)
COCCOC(=O)/C=C1/NC(=O)CS1,669,5.3% (inactive),9.1% (inactive),100%,45.1% (inactive),98.3%,-0.606 (inactive),-1.8e-05 (inactive),0.00397 (inactive),15.1% (inactive),21.6% (inactive)
CCOC(=O)N1CCN(S(=O)(=O)c2ccc(F)c(C(=O)Nc3cc(C)cc(C)c3)c2)CC1,578,-19.7% (inactive),16.1% (inactive),62.7%,-87% (inactive),111%,-0.393 (inactive),-1.2e-05 (inactive),0.00302 (inactive),1.83% (inactive),14.3% (inactive)
COCCNC(=O)CN1C(=O)CSc2ncccc21,673,-6.7% (inactive),-43.1% (inactive),115%,-62.1% (inactive),117%,-0.413 (inactive),-1.6e-05 (inactive),0.00576 (inactive),11.1% (inactive),28.9% (inactive)
CC(=O)N1CCN(S(=O)(=O)c2cccc(C(=O)Nc3ccc4c(c3)CCC4)c2)CC1,442,10.5% (inactive),-6.6% (inactive),118%,-54.2% (inactive),111%,-0.385 (inactive),-4e-05 (inactive),0.00306 (inactive),9.87% (inactive),1.5% (inactive)
Cc1c(N(C)C)nc2ccccc2c1N,575,-3.8% (inactive),-19.4% (inactive),99.7%,42.5% (inactive),81.2%,-0.361 (inactive),-1.5e-05 (inactive),0.00599 (inactive),13.7% (inactive),20.7% (inactive)
Cc1cccc(N2C(=O)CC(N(C(=O)c3ccco3)c3cccc(C)c3)C2=O)c1 (stereo not drawn),641,-9.3% (inactive),-5.2% (inactive),99%,-156% (inactive),102%,-0.504 (inactive),-5.1e-05 (inactive),0.00488 (inactive),13.6% (inactive),19% (inactive)
CCOC(=O)C1CCN(C(c2cc3cc(C)cc(C)c3[nH]c2=O)c2nnnn2C2CCCCC2)CC1 (stereo not drawn),444,-8.2% (inactive),-7.5% (inactive),77.4%,-75.4% (inactive),159%,-0.625 (inactive),-3.6e-06 (inactive),0.00591 (inactive),13.6% (inactive),38.3% (inactive)
CN(C(=O)c1cc2sccc2n1C)C1CCCCC1,227,1% (inactive),5.1% (inactive),80.1%,-64% (inactive),116%,-0.487 (inactive),2.7e-05 (inactive),0.00503 (inactive),-56.2% (inactive),-93.3% (inactive)
CC(C)c1cc(C(=O)NCc2ccco2)no1,788,3.7% (inactive),-21.5% (inactive),104%,-45.3% (inactive),106%,-0.586 (inactive),-2.6e-05 (inactive),0.00624 (inactive),-22.8% (inactive),-50.6% (inactive)
COc1cccc(NC(=O)c2ccco2)c1,596,5.6% (inactive),7% (inactive),93.3%,32.9% (inactive),96.1%,-0.401 (inactive),6.1e-06 (inactive),0.00282 (inactive),-31.2% (inactive),-128% (inactive)
COC(=O)C1=C(C)Nc2nnnn2C1c1cccs1 (stereo not drawn),536,-8.8% (inactive),-0.9% (inactive),107%,-19.9% (inactive),62.5%,-0.599 (inactive),-6.8e-05 (inactive),0.0058 (inactive),4.45% (inactive),20.5% (inactive)
Cc1nc2scc(-c3ccco3)c2c(=O)n1/N=C/N(C)C,453,-4.8% (inactive),-22.8% (inactive),86.6%,-35.6% (inactive),116%,-0.342 (inactive),-6.4e-05 (inactive),0.00533 (inactive),-2.39% (inactive),3.07% (inactive)
Oc1ccccc1-c1cc(C(F)(F)C(F)F)[nH]n1,337,-1% (inactive),1.9% (inactive),105%,46.4% (inactive),106%,-0.332 (inactive),-2e-05 (inactive),0.00606 (inactive),-13.1% (inactive),-54.6% (inactive)
CN(C1CCCCC1)S(=O)(=O)c1ccc(NC(=O)c2ccco2)cc1,301,2.8% (inactive),-6.6% (inactive),106%,-28.1% (inactive),112%,-0.399 (inactive),-4.1e-05 (inactive),0.00468 (inactive),4.93% (inactive),-6.73% (inactive)
COc1ccccc1NC(=O)Cn1nnc(-c2ccccc2NC(=O)c2ccco2)n1,317,6.2% (inactive),-19% (inactive),86.5%,-29.7% (inactive),117%,-0.408 (inactive),-1.3e-05 (inactive),0.00705 (inactive),16.8% (inactive),37.7% (inactive)
Cc1ccc(S(=O)(=O)Nc2nc3ccccc3nc2NCc2ccco2)cc1,686,7.1% (inactive),-2% (inactive),103%,-39.6% (inactive),110%,-0.376 (inactive),6.7e-06 (inactive),0.00699 (inactive),-21.6% (inactive),-121% (inactive)
N#CC1=C(N)OC(c2ccccc2)=C(C#N)C1c1ccc2c(c1)OCO2 (stereo not drawn),609,-19.6% (inactive),6% (inactive),112%,29.2% (inactive),96.1%,-0.482 (inactive),-9.1e-05 (inactive),0.00651 (inactive),-16.2% (inactive),10.8% (inactive)
O=C(OCC(=O)N1CCC(Cc2ccccc2)CC1)c1ccc[nH]c1=O,496,-25.6% (inactive),-14.9% (inactive),107%,-41.6% (inactive),88.7%,-0.341 (inactive),-9.5e-06 (inactive),0.00527 (inactive),3.7% (inactive),6.66% (inactive)
COCCCN(C(C)=O)c1nc(-c2ccccc2)cs1,472,-6.3% (inactive),-6% (inactive),90.9%,6% (inactive),114%,-0.533 (inactive),-3.7e-05 (inactive),0.00569 (inactive),-31.3% (inactive),-75% (inactive)
O=S1(=O)C=C(Sc2nc3ccccc3s2)c2ccccc21,581,-2.6% (inactive),-17.5% (inactive),67.1%,121% (active),72.2%,-0.474 (inactive),5.2e-06 (inactive),0.00662 (inactive),16.3% (inactive),84.8% (active)
O=C(Nc1ccc(-c2noc(-c3cccs3)n2)cc1)c1cccnc1,595,8.2% (inactive),28% (inactive),115%,-49.2% (inactive),95.8%,-0.474 (inactive),2.2e-05 (inactive),0.00649 (inactive),-67.5% (inactive),-122% (inactive)
COc1ccc(-c2cc(C(F)(F)F)n3nc(C(=O)N4CCOCC4)nc3n2)cc1,620,11.1% (inactive),-19.6% (inactive),103%,41.9% (inactive),102%,-0.172 (inactive),-5.6e-05 (inactive),0.00494 (inactive),10.8% (inactive),15.3% (inactive)

# From PubChem BioAssay
